The results in this text go back to ChEMBL document CHEMBL4296182, “CO-ADD screening of NIH NCI Diversity Set V”.

For part of these data: Results with a measured potency or affinity are listed apart.

Broadly, the Inhibition is the drop in the measured response relative to a control, in per cent.

Experiment [1] deals with Staphylococcus aureus. In words: Antibacterial activity against Staphylococcus aureus MRSA ATCC 43300 (CO-ADD:GP_020); MIC in CAMBH media using NBS plates, by Resazurin F(560/590). The format is functional. The following applies: Concentration 20 uM, ASSAY_TEST Inhibition of Bacterial Growth, detection method Resazurin, Fluorescence (ex560/em590), MEDIA CAMHB, plate type 384well, CORNING #3640, time 18 hr. For orientation: Alamar Blue is a resazurin reagent that responds to reducing activity.

For experiment [2], the system named is Acinetobacter baumannii. As to the kind of experiment: Antibacterial activity against Acinetobacter baumannii ATCC 19606 (CO-ADD:GN_034); MIC in CAMBH media using NBS plates, by Resazurin F(560/590). Type of experiment: functional. The following applies: Concentration 20 uM, ASSAY_TEST Inhibition of Bacterial Growth, detection method Resazurin, Fluorescence (ex560/em590), MEDIA CAMHB, plate type 384well, CORNING #3640, time 18 hr.

Experiment [3] has as its system Escherichia coli. As to the kind of experiment: Antibacterial activity against Escherichia coli ATCC 25922 (CO-ADD:GN_001); MIC in CAMBH media using NBS plates, by Resazurin F(560/590). The format is functional. The following applies: Concentration 20 uM, ASSAY_TEST Inhibition of Bacterial Growth, detection method Resazurin, Fluorescence (ex560/em590), MEDIA CAMHB, plate type 384well, CORNING #3640, time 18 hr.

In experiment [4] the test system is Klebsiella pneumoniae. The following applies: Concentration 20 uM; ASSAY_TEST Inhibition of Bacterial Growth; detection method Absorption (OD600); MEDIA CAMHB; plate type 384well; NBS; CORNING #3640; time 18 hr.
Experiment [5] deals with Candida albicans. The following applies: 20 µM.
Experiment [6] has as its system Cryptococcus neoformans. The following applies: Concentration 20 uM; ASSAY_TEST Inhibition of Fungal Growth; detection method Resazurin; Absorption (OD600-OD570); plate type 384well; NBS; CORNING #3640.

On to `O=[N+]([O-])c1cc(-c2ccc([As](=O)(O)O)cc2)ccc1[As](=O)(O)O`, for which the Inhibition is 16.49% in experiment [1]; -5.02% in experiment [2]; 9.73% in experiment [3]; 17.36% in experiment [4]; 0.95% in experiment [5]; -9.04% in experiment [6].
In the case of `Cc1ccccc1NC(=O)Oc1cccc(OC(=O)c2ccccc2)c1`, the Inhibition in experiment [1] was 23.15%; in experiment [2] it was 5.34%; in experiment [3] it was 4.68%; in experiment [4] it was 11.95%; in experiment [5], 0.43%; in experiment [6], -5.38%.
Regarding `C/C=C/CC1(CC)C(=O)NC(=S)NC1=O`, the Inhibition is -2.18% in experiment [1]; -12.12% in experiment [2]; -2.34% in experiment [3]; 1.47% in experiment [4]; 1.14% in experiment [5]; 0.11% in experiment [6].
`Cc1ccc(N2C(=O)C(=CN)C(=O)N(c3ccc(C)cc3)C2=O)cc1`: the Inhibition was 17.58% in experiment [1]; 4.93% in experiment [2]; 4.14% in experiment [3]; 11.65% in experiment [4]; -1.3% in experiment [5]; -7.68% in experiment [6].
Regarding `C[C@H]1CC[C@H]2NCCN[C@H]2C1`, the Inhibition in experiment [1] was 3.35%; in experiment [2] it was -12.82%; in experiment [3] it was 14.31%; in experiment [4], 13.98%; in experiment [5], 0.84%; in experiment [6], -10.77%.
Consider `COc1cc(OC)cc(C2(C#N)CCN(C)CC2)c1`, for which the Inhibition is 3.06% in experiment [1]; 10.25% in experiment [2]; -15.21% in experiment [3]; 17.67% in experiment [4]; 8.63% in experiment [5]; 25.01% in experiment [6].
Consider `C=CCN1CC[C@]23c4c5ccc(O)c4O[C@H]2C(=O)CC[C@@]3(O)[C@H]1C5` [NALOXONE], for which the Inhibition in experiment [1] is 11.42%; in experiment [2], -13%; in experiment [3], 1.67%.
In the case of `CN(C)P(=O)(N(C)C)N1CC1`, the Inhibition in experiment [1] is 13.5%; in experiment [2], -2.37%; in experiment [3], 15.32%; in experiment [4], 12.98%; in experiment [5] it was -1.16%; in experiment [6], -11.15%.
In the case of `CC(=O)O.CCC(N)Cc1c[nH]c2ccccc12` (centres undefined) [ETRYPTAMINE ACETATE], the Inhibition in experiment [1] was 10.71%; in experiment [2], -7.1%; in experiment [3] it was 6.98%; in experiment [4], 14.32%; in experiment [5] it was 2.48%; in experiment [6], -7.72%.
Take `C1CC2NCCC3NCCC(N1)N32` (centres undefined): the Inhibition in experiment [1] was 9.55%; in experiment [2], -9.44%; in experiment [3], 11.78%; in experiment [4], 14.06%; in experiment [5] it was -0.83%; in experiment [6] it was -3.22%.
As for `FCCN(CCF)c1cccc(Cl)c1`, the Inhibition was 3.32% in experiment [1]; -11.77% in experiment [2]; 4.68% in experiment [3]; 20.4% in experiment [4]; 0.87% in experiment [5]; -7.02% in experiment [6].
Regarding `CCc1cc2c(cc1-c1csc(CC(=N)NO)n1)C(C)(C)CCC2(C)C`, the Inhibition in experiment [1] was 9.42%; in experiment [2] it was 7.35%; in experiment [3], -22.59%; in experiment [4], 1.69%; in experiment [5] it was 7.1%; in experiment [6] it was 24.54%.
Regarding `COc1ccc(CCNC2(C#N)CCCCC2)cc1OC`, the Inhibition in experiment [1] is 2.96%; in experiment [2], -11.77%; in experiment [3], 4.72%; in experiment [4] it was 9.13%; in experiment [5], 2.4%; in experiment [6], -6.07%.
As for `Cc1ccc2cc3c(ccc4ccccc43)c3c2c1CC3` [3-METHYLCHOLANTHRENE], the Inhibition in experiment [1] is 32.91%; in experiment [2], -6.45%; in experiment [3], 10.1%; in experiment [4] it was -1.21%; in experiment [5] it was 1.03%; in experiment [6], 3.35%.
Regarding `CN1CCC2(O)OCCCC2C1` (centres undefined), the Inhibition was 3.54% in experiment [1]; -13.99% in experiment [2]; 3.03% in experiment [3]; 26.78% in experiment [4]; 1.09% in experiment [5]; 3.57% in experiment [6].
As to `SC1=NC2(CCCCC2)NC12CCCCC2`, the Inhibition in experiment [1] was 8.84%; in experiment [2], 6.83%; in experiment [3], -0.29%; in experiment [4] it was 17.38%; in experiment [5] it was 4.26%; in experiment [6], -3.97%.
As for `CN1CCC(c2c[nH]c3ccccc23)C1` (centres undefined), the Inhibition in experiment [1] was 10.13%; in experiment [2] it was 1.97%; in experiment [3], -8.69%; in experiment [4], 8.23%; in experiment [5], 0.53%; in experiment [6] it was 10.07%.
For `c1ccc2c(c1)Sc1ccccc1N2CC1CN2CCC1CC2` (centres undefined) [MEQUITAZINE], the Inhibition is 31.62% in experiment [1]; 2.18% in experiment [2]; 10.66% in experiment [3]; 26.05% in experiment [4]; 3.26% in experiment [5]; -3.37% in experiment [6].
For `CC(CC(C#N)(c1ccccc1)c1ccccc1)N1CCCCC1` (centres undefined), the Inhibition in experiment [1] was -22.27%; in experiment [2], -8.26%; in experiment [3] it was -18.71%; in experiment [4], 1.48%; in experiment [5], 0.01%; in experiment [6], 28.3%.
On to `O=C1CCCN1CC#CCN1CCCC1` [OXOTREMORINE], for which the Inhibition was -8.85% in experiment [1]; 7.42% in experiment [2]; 9.1% in experiment [3]; 1.39% in experiment [4]; 0.18% in experiment [5]; -12.14% in experiment [6].
On to `C(=C\c1ccncc1)/c1ccncc1`, for which the Inhibition in experiment [1] was -0.23%; in experiment [2], -2.33%; in experiment [3] it was 7.13%; in experiment [4], 5.66%; in experiment [5], -2.45%; in experiment [6], -3.12%.
As for `NC=C1C(=O)N(c2ccccc2)C(=O)N(c2ccccc2)C1=O`, the Inhibition was -9.39% in experiment [1]; 5.08% in experiment [2]; 6.01% in experiment [3]; 10.61% in experiment [4]; 0.46% in experiment [5]; -6.24% in experiment [6].
Turning to `CC12CCC3C(CCC4Cc5[nH]c6ccccc6c5CC43C)C1CCC2O` (centres undefined), the Inhibition is -0.19% in experiment [1]; -0.61% in experiment [2]; 16.15% in experiment [3]; 10.81% in experiment [4]; -1.61% in experiment [5]; -15.22% in experiment [6].
Turning to `CC(C)(C)n1cc(C(=O)c2ccccc2)cc1-c1ccccc1`, the Inhibition in experiment [1] was 20.55%; in experiment [2] it was 13.8%; in experiment [3], 7.58%; in experiment [4], 11.31%; in experiment [5], 3.13%; in experiment [6] it was -8.32%.
On to `c1cncc(C2Nc3cccc4cccc(c34)N2)c1`, for which the Inhibition in experiment [1] was -23.65%; in experiment [2], -11.45%; in experiment [3], -11.57%; in experiment [4], 4.78%; in experiment [5], 10.3%; in experiment [6], 30.98%.
As for `CNC(=O)Oc1c(O)ccnc1C`, the Inhibition in experiment [1] is 3.2%; in experiment [2] it was -15.53%; in experiment [3], 4.87%; in experiment [4], 2.24%; in experiment [5], 5.45%; in experiment [6], -9.19%.
Regarding `CN1CCCC1c1ccc(O)nc1` (centres undefined), the Inhibition in experiment [1] was 23.44%; in experiment [2], -7.12%; in experiment [3], 16.87%; in experiment [4] it was 15.46%; in experiment [5], -1.49%; in experiment [6], -7.69%.
